The results in this text go back to PubChem BioAssay.

For part of these data: Results with a measured potency or affinity are listed apart. Active and inactive are the calls of the source.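 The calls were made as follows, unless noted: active = hit in primary screen, with calcium signal over 5 SD above buffer well mean in both duplicates; inactive = the rest.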

In test [1] the test system is TRPC4 beta (transient receptor potential cation channel C4), mouse. Description: activators of mouse TRPC4 channel, confirmation, cell-based, Fluo4 calcium, HEK293 TRPC4beta/mu-opioid, duplicates, 10 µM (AID 2426;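 active = fluorescence ratio normalized to control raised more than 50% in primary screen plus both repeat runs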;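 as to activation: percent rise of integrated ratio over buffer wells lacking compound which define 0%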). Particulars: Fluo4 calcium fluorescence, at 10 µM; active compounds read high.
Test [2] relates to transient receptor potential cation channel C4 beta (TRPC4), mouse. Description: activators of mouse TRPC4 channel, confirmation, cell-based, second round, Fluo4, HEK293 TRPC4beta/mu-opioid, 1 µM (AID 2461;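 active = primary screen active and over 50% activation in each of two duplicate runs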;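 as to activation: 0% = wells without test compound as baseline of integrated fluorescence ratio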). Conditions: Fluo4 calcium fluorescence, at 1 µM; active compounds read high.
For test [3], the system named is TRPC4 (transient receptor potential cation channel C4 beta), mouse. As to the kind of experiment: positive allosteric modulators of mouse TRPC4, confirmation, cell-based, second round, Fluo-4, HEK293 TRPC4beta/mu-opioid, 1 µM (AID 2554;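 active = primary screen hit whose fluorescence ratio, in both repeats, exceeds the weak agonist control mean by 3 SD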). Particulars: DAMGO EC20, Fluo-4 calcium flux, at 1 µM; active compounds read high. A general note: A change in cytosolic calcium serves as a functional read-out for many receptors and channels.

Test [4] has as its system TRPC4 beta (transient receptor potential cation channel C4), mouse. As to the kind of experiment: positive allosteric modulators of mouse TRPC4, confirmation, cell-based, Fluo-4, HEK293 TRPC4beta/mu-opioid (AID 2555;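 active = primary screen hit whose calcium fluorescence ratio, in both repeats, exceeds the weak agonist control mean by 3 SD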). Conditions: DAMGO EC20, Fluo-4 calcium flux, at 10 µM; active compounds read high.
For test [5], the target named is Short transient receptor potential channel 4 (Mus musculus) (UniProt Q9QUQ5). As to the kind of experiment: inhibitors of mouse TRPC4 channel, confirmation, cell-based, Fluo4, HEK293 TRPC4beta/mu-opioid (AID 2636;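 active = calcium signal cut by more than 3 SD below the full-agonist control yet still positive, in both repeats and the earlier primary screen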). Particulars: DAMGO, Fluo4 calcium flux, at 10 µM; active compounds read high.
Chain of Short transient receptor potential channel 4 (Mus musculus) (Q9QUQ5 whole entry, looked up): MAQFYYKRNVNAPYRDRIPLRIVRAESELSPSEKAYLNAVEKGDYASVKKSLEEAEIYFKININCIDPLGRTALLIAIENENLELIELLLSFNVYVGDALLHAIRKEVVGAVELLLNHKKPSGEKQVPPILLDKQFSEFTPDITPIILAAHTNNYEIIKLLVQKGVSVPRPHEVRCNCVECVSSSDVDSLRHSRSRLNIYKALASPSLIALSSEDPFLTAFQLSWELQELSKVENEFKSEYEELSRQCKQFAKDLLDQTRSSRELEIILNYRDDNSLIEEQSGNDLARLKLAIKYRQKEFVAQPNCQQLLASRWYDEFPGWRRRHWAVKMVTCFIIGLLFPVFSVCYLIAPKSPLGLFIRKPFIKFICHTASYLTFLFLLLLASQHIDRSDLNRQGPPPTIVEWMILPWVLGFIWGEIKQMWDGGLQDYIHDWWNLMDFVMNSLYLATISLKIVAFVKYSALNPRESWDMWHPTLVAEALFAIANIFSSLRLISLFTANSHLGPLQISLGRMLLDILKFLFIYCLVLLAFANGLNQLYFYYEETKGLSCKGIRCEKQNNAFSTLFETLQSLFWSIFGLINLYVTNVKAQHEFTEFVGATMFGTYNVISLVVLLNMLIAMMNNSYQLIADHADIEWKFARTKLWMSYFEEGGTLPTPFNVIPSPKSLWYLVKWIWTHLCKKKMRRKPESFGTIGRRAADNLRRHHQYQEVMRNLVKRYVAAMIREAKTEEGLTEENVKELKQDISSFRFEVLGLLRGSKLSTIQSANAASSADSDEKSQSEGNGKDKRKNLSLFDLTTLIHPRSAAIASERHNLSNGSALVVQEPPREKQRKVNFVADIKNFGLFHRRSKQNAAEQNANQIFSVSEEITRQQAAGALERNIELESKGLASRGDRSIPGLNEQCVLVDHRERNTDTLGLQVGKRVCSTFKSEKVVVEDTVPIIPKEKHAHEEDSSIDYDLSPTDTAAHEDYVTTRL
The target is the same in test [6]. Description: inhibitors of mouse TRPC4 channel, confirmation, cell-based, second round, Fluo4, HEK293 TRPC4beta/mu-opioid, 1 µM (AID 2637;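 active = calcium signal ratio cut to more than 3 SD under the fully stimulated control mean yet still positive, in both repeats and the primary screen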). Conditions: Fluo4 calcium flux, DAMGO, at 1 µM; active compounds read high.
Test [7] shares this target. Description: TRPC4 positive allosteric modulators, dose response, cell-based, HEK293 TRPC4/mu-opioid, Fluo-4 calcium, EC20 DAMGO (AID 434941;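 active = earlier screen potentiator hit that boosts the TRPC4 ion channel at some dose, with a dose response; inactive = no potentiation, no dose response, or not a prior hit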;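 also: calcium entry triggered by an EC20 dose of DAMGO at the co-expressed mu-opioid receptor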).
Test [8] shares this target. As to the kind of experiment: mouse TRPC4 channel inhibitors, dose response, cell-based, HEK293 TRPC4/mu-opioid, Fluo-4 calcium (AID 434942;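 active = primary screen inhibitor hit that blocks the TRPC4 channel at some tested dose, yielding a dose curve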).
In test [9] the target is Short transient receptor potential channel 6 (Mus musculus) (UniProt Q61143). As to the kind of experiment: inhibition of mouse TRPC6 channel, confirmation, selectivity assay for TRPC4 inhibitor project, cell-based, HEK293, membrane potential dye, duplicate (AID 434948;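 active = active in primary screen and both duplicates, each dropping signal beyond three positive-control SD with fluorescence still positive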). Particulars: HEK293 TRPC6, membrane potential dye fluorescence, at 10 µM, stimulated with maximal-effect acetylcholine; active compounds read high.
Chain of Short transient receptor potential channel 6 (Mus musculus) (Q61143 whole entry, looked up): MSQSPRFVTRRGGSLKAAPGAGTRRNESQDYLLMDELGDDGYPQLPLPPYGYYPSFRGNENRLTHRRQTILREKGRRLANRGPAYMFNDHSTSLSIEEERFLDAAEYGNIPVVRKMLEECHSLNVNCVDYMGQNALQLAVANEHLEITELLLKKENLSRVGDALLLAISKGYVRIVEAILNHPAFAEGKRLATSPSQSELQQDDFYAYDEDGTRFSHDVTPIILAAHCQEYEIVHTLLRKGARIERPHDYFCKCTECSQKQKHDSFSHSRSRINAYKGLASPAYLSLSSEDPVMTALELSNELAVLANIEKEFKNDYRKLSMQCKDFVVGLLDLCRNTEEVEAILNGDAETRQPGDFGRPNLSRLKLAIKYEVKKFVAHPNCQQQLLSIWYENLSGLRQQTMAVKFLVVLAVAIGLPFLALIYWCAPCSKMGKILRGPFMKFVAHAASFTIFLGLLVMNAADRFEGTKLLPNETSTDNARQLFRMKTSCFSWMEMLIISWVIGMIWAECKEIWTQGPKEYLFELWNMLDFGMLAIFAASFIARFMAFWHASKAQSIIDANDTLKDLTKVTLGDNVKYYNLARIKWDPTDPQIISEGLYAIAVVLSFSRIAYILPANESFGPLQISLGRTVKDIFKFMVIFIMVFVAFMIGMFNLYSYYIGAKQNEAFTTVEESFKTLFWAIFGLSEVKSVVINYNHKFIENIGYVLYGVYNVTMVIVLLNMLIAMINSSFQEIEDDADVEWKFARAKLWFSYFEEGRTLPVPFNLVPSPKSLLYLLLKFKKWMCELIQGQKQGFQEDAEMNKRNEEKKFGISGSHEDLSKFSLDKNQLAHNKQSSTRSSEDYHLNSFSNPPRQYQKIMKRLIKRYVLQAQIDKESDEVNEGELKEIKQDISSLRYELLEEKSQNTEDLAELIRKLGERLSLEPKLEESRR

The target is the same in test [10]. Description: activation of mouse TRPC6 channel, confirmation, selectivity assay for TRPC4 activator project, cell-based, HEK293, membrane potential dye, duplicate (AID 434950;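 active = membrane potential signal rise above negative control mean plus 3 SD in both duplicates, also active in the earlier TRPC4 screen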;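 as to activation: 0% = buffer only wells and 100% = acetylcholine maximal-effect wells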). Particulars: HEK293 TRPC6, membrane potential fluorescence, at 10 µM; active compounds read high.
The target is the same in test [11]. As to the kind of experiment: TRPC6 potentiation by TRPC4 potentiator hits, confirmation, selectivity assay for TRPC4 potentiator project, HEK293 cells, membrane potential dye, duplicate (AID 434952;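 active = compound raising the membrane signal above positive-control mean plus 3 SD in both repeats, and a primary screen hit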). Conditions: HEK293 TRPC6, membrane potential dye fluorescence, at 10 µM, maximal acetylcholine added after compound; active compounds read high.
Test [12] has as its target Short transient receptor potential channel 4 (Mus musculus) (UniProt Q9QUQ5). As to the kind of experiment: calcium flux activators in TRPC4/5HT1a cells, counter-screen for TRPC4 activator project, cell-based, second counter screen, HEK293 TRPC4/5HT1a, Fluo-4 (AID 434977;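 active = calcium signal rise above buffer-control mean plus 5 SD in both duplicates, and also a hit in the primary screen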;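 as to activation: plate controls were assay buffer for no effect and maximal serotonin response for full effect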). Conditions: Fluo-4 calcium flux, at 10 µM; active compounds read high.
Test [13] in a line: calcium flux inhibitors in TRPC4/5HT1a cells, confirmation, counter-screen for TRPC4 inhibitor project, cell-based, second counter screen, HEK293 TRPC4/5HT1a, Fluo-4 (AID 434978;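 active = primary screen active whose calcium signal fell more than 3 SD beyond the full-serotonin control mean in both duplicate plates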;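 also: serotonin given first at submaximal then at maximal dose after compound preincubation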). Conditions: Fluo-4 calcium flux, at 10 µM, serotonin added to trigger calcium flux; active compounds read high.
For test [14], the system named is TRPC4 (mouse), co-expressed with 5HT1a in HEK293. As to the kind of experiment: calcium flux potentiators in TRPC4/5HT1a cells, confirmation, counter-screen for TRPC4 potentiator project, cell-based, second counter screen, HEK293 TRPC4/5HT1a, Fluo-4 (AID 434979;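 active = signal rise over 3 SD above mean of control wells given weak agonist, in both repeats and first screen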). Particulars: Fluo-4 calcium flux, at 10 µM, serotonin added at its EC20 dose; active compounds read high.
A short description of test [15]: calcium flux activation in mu-opioid HEK293 cells, confirmation, counter-screen for TRPC4 activator project, cell-based, HEK293 mu-opioid receptor line (AID 449723).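 Also: counter screen cells carry the mu-opioid receptor alone and lack TRPC4.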 Conditions: Fluo-4 calcium fluorescence, at 10 µM; active compounds read high.
Test [16] in a line: calcium flux enhancement in mu-opioid HEK293 cells, confirmation, counter-screen for TRPC4 allosteric potentiator project, cell-based, HEK293 mu-opioid receptor line (AID 449724;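 active = calcium signal rise more than 3 SD above the low-dose agonist control mean, in both duplicate plates and the primary screen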;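 also: HEK293 cells carrying mu-opioid receptor only with no TRPC4 channel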). Particulars: Fluo-4 calcium flux, at 10 µM, compound added before EC20 DAMGO stimulus; active compounds read high.

Turning to `Cc1ccc2oc(=O)c3cnn(CC(=O)NC4CCN(Cc5ccccc5)CC4)c3c2c1`, the activation in test [1] was 68% (active). Further, the result in [2], in test [3], in test [4], in test [5], in test [6] and in [7] was inactive. Further, the outcome in test [8], in test [9], in test [10], in [11], in test [12] and in [13] was inactive. Besides, the outcome in test [14], in test [15] and in test [16] was inactive.

In the case of `COc1ccc(C(CNC(=O)c2cccc(S(=O)(=O)NCc3ccccc3)c2)N(C)C)cc1` (stereo not given), the activation is 129% (active) in test [1], 61% (active) in [2] and 38% (active) in test [10]. Also, the outcome in test [3], in [4], in [5], in [6], in [7] and in test [8] was inactive. For the same compound, the result in test [9], in test [11], in test [12], in test [13], in test [14] and in test [15] was inactive. The outcome in test [16] was inactive.

`CCOC(=O)C1(CCOc2ccccc2)CCN(Cc2ccc(OC)c(O)c2)CC1`: the figures for the activation in test [1], in [2] and in test [10] were 207% (active), 80% (active) and 66.5% (active), respectively. For the same compound, the outcome in test [3], in [4], in [5], in test [6], in [7] and in test [8] was inactive. Besides, the call in test [9], in test [11], in test [12], in [13], in test [14] and in test [15] was inactive. Besides, the result in [16] was inactive.

As to `CN(C)C(CNC(=S)Nc1ccccc1)c1cccnc1` (stereo not given), the activation in test [1] is 76% (active); in [2], 82% (active); in [10], 36% (active). Further, the outcome in test [3], in test [4], in [5], in test [6], in test [7] and in [8] was inactive. Also, the compound was called inactive in test [9], in test [11], in test [12], in test [13], in test [14] and in [15]. The outcome in test [16] was inactive.

`O=C(CCc1ccccc1)NNC(=S)NC(=O)c1ccc(Cl)cc1`: the activation in [1] was 170% (active); in test [10], 30% (active); in test [12], 66.8% (active); in test [15] it was 28.6% (active). Besides, the outcome in test [2], in [3], in test [4], in [5], in [6] and in test [7] was inactive. Besides, the result in [8], in test [9], in test [11], in test [13], in test [14] and in test [16] was inactive.

As to `Cc1ccc2c(C)c(C(=O)N(Cc3cccs3)C3CCS(=O)(=O)C3)oc2c1` (stereo not given), the outcome in test [1], in test [2], in [3], in test [4], in [5] and in test [6] was inactive. The outcome in test [7], in test [8], in [9], in [11], in test [12] and in test [13] was inactive. The result in test [14], in [15] and in test [16] was inactive. For the same compound, the activation in test [10] was 34.5% (active).

Regarding `O=C(CNS(=O)(=O)c1ccc2ccccc2c1)NCCc1ccccn1`, the activation in [1] was 110% (active). Also, the outcome in test [2], in test [3], in test [4], in test [5], in [6] and in test [7] was inactive. Further, the outcome in [8], in test [9], in test [10], in [11], in [12] and in test [13] was inactive. Moreover, the outcome in [14], in test [15] and in test [16] was inactive.

In the case of `COc1ccc(C(CCNCc2ccc(N(C)C)cc2)c2ccccc2OC)cc1` (stereo not given), the activation in test [1] was 133% (active); in test [12], 8.8% (active). Further, the outcome in test [2], in [3], in test [4], in test [5], in test [6] and in [7] was inactive. Also, the result in [8], in test [9], in [10], in [11], in test [13] and in test [14] was inactive. The outcome in [15] and in test [16] was inactive.

As to `Cc1ccc2[nH]c3c(=O)n(CCc4cnc[nH]4)cnc3c2c1`, the activation was 126% (active) in test [1], 27.5% (active) in test [10] and 33.2% (active) in test [12]. The result in test [2], in test [3], in [4], in test [5], in test [6] and in [7] was inactive. The outcome in test [8], in test [9], in [11], in [13], in test [14] and in test [15] was inactive. Further, the outcome in test [16] was inactive.

For the compound `CN(C)CCN(C(=O)c1cccc2ccccc12)c1nc2cc3c(cc2s1)OCO3`, the outcome in test [1], in test [2], in test [3], in [4], in [5] and in test [6] was inactive. The outcome in test [7], in test [8], in test [9], in test [10], in test [11] and in test [12] was inactive. Moreover, the outcome in test [13], in test [14], in test [15] and in [16] was inactive.

Regarding `CCCCCSc1nnc2c(n1)OC(c1cccn1C)N(C(C)=O)c1ccccc1-2` (stereo not given), the outcome in test [1], in test [2], in test [3], in [4], in [5] and in test [6] was inactive. Further, the outcome in test [7], in test [8], in test [9], in test [10], in [11] and in test [13] was inactive. The outcome in [14], in test [15] and in test [16] was inactive. Moreover, the activation in [12] was 18% (active).

For `CCc1cccc(CC)c1NC(=S)NCC(c1cccnc1)N(C)C` (stereo not given), the activation is 79% (active) in [1], 67% (active) in test [2] and 46% (active) in test [10]. The outcome in [3], in test [4], in test [5], in [6], in test [7] and in test [8] was inactive. The call in test [9], in test [11], in [12], in test [13], in test [14] and in [15] was inactive. Also, in [16], the outcome was inactive.

`CCCCN(CC)CCNC(=O)c1cc2cc3ccc(Cl)cc3nc2o1`: the activation in test [1] is 67% (active); in [12], 18.8% (active). Moreover, the outcome in test [2], in test [5], in test [6], in [7], in [8] and in test [9] was inactive. Also, the compound was called inactive in [10], in [11], in test [13], in [15] and in test [16]. For the same compound, the figures for the potentiation in test [3], in test [4] and in test [14] were 20% (active), 47% (active) and 40.5% (active), respectively.

In the case of `CCOC(=O)C1(Cc2cccc(F)c2)CCN(Cc2cnc(C)s2)CC1`, the outcome in test [1], in test [2], in test [3], in test [4], in [5] and in [6] was inactive. The outcome in test [7], in test [8], in test [9], in [11], in test [12] and in [13] was inactive. For the same compound, the outcome in [14], in [15] and in test [16] was inactive. Besides, the activation in test [10] is 44% (active).

As to `CN1CCCC(OC(=O)c2cc(Cl)cc(Cl)c2)C1` (stereo not given), the activation in test [1] was 186% (active); in test [2], 112% (active); in test [10] it was 38.5% (active); in test [12], 67.9% (active). In addition, the result in test [3], in test [4], in test [5], in [6], in [7] and in test [8] was inactive. The result in test [9], in [11], in test [13], in test [14], in test [15] and in [16] was inactive.
